# Results published in the supplement of paper PMC8728848.
# This is one part of a sample in which the strongest signals are shown more often than they occur.
# Tests used:
# Test in all cases: glycan array binding signal (z-score within array); higher = stronger binding
# Conditions in all cases: glycan notation: IUPAC condensed, linker removed; mutation: R82H, R255H
# [1] = molecular target: Fuc(a1-2)Gal(b1-3)GlcNAc(b1-3)[Gal(b1-4)GlcNAc(b1-6)]Gal(b1-4)Glc
# Method in brief: (§1)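 The binding signal is a Z-score computed within each array. Data were drawn from 3228 arrays in the Consortium for Functional Glycomics database, restricted to those with a known protein sequence. Scores were averaged over arrays of the same protein sequence at different concentrations or buffers, and over linkers, and negative values can be taken as non-binding.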
# [2] = molecular target: Fuc(a1-2)Gal(b1-3)[Fuc(a1-4)]GlcNAc(b1-2)Man(a1-3)[Fuc(a1-2)Gal(b1-3)[Fuc(a1-4)]GlcNAc(b1-2)Man(a1-3)]Man(b1-4)GlcNAc(b1-4)GlcNAc
# Method in brief: as §1
# [3] = molecular target: Fuc(a1-2)[Gal(a1-3)]Gal(b1-3)GlcNAc(b1-2)Man(a1-3)[Fuc(a1-2)[Gal(a1-3)]Gal(b1-3)GlcNAc(b1-2)Man(a1-6)]Man(b1-4)GlcNAc(b1-4)GlcNAc
# Method in brief: as §1
# [4] = molecular target: Fuc(a1-2)[Gal(a1-3)]Gal(b1-4)GlcNAc(b1-6)GalNAc
# Method in brief: as §1
# [5] = molecular target: Fuc(a1-2)[GalNAc(a1-3)]Gal
# Method in brief: as §1
# [6] = molecular target: Fuc(a1-2)[GalNAc(a1-3)]Gal(b1-3)GalNAc(b1-3)Gal(a1-4)Gal(b1-4)Glc
# Method in brief: as §1
# [7] = molecular target: Fuc(a1-2)[GalNAc(a1-3)]Gal(b1-3)GlcNAc(b1-2)Man(a1-3)[Fuc(a1-2)[GalNAc(a1-3)]Gal(b1-3)GlcNAc(b1-2)Man(a1-6)]Man(b1-4)GlcNAc(b1-4)GlcNAc
# Method in brief: as §1
# [8] = molecular target: Fuc(a1-2)[GalNAc(a1-3)]Gal(b1-4)GlcNAc(b1-2)Man(a1-3)[Fuc(a1-2)[GalNAc(a1-3)]Gal(b1-4)GlcNAc(b1-2)Man(a1-6)]Man(b1-4)GlcNAc(b1-4)GlcNAc
# Method in brief: as §1
# [9] = molecular target: Fuc(a1-2)[GalNAc(a1-3)]Gal(b1-4)GlcNAc(b1-3)Gal(b1-4)GlcNAc
# Method in brief: as §1
# [10] = molecular target: Fuc(a1-2)[GalNAc(a1-3)]Gal(b1-4)GlcNAc(b1-3)[Fuc(a1-2)[GalNAc(a1-3)]Gal(b1-4)GlcNAc(b1-6)]GalNAc
# Method in brief: as §1
# [11] = molecular target: Fuc(a1-3)[Gal(b1-4)]GlcNAc(b1-6)GalNAc
# Method in brief: as §1
# [12] = molecular target: Fuc(a1-3)[Gal3S(b1-4)]Glc
# Method in brief: as §1
# Fuc(a1-4)GlcNAc = molecular target: Fuc(a1-4)GlcNAc
# Method in brief: as §1
# [13] = molecular target: Gal(a1-3)Gal(b1-3)GlcNAc(b1-2)Man
# Method in brief: as §1
# [14] = molecular target: Gal(a1-3)[Gal(a1-4)]Gal(b1-4)GlcNAc
# Method in brief: as §1
# Gal(a1-4)Gal(b1-4)Glc = molecular target: Gal(a1-4)Gal(b1-4)Glc
# Method in brief: as §1
# Gal(b1-2)Gal = molecular target: Gal(b1-2)Gal
# Method in brief: as §1
# Gal(b1-3)GalNAc = molecular target: Gal(b1-3)GalNAc
# Method in brief: as §1
# [15] = molecular target: Gal(b1-3)GalNAc(b1-3)Gal(a1-4)Gal(b1-4)Glc
# Method in brief: as §1
# [16] = molecular target: Gal(b1-3)GalNAc(b1-4)Gal(b1-4)Glc
# Method in brief: as §1
# [17] = molecular target: Gal(b1-3)GlcNAc(a1-3)Gal(b1-4)GlcNAc
# Method in brief: as §1
# [18] = molecular target: Gal(b1-3)GlcNAc(b1-3)Gal(b1-4)Glc
# Method in brief: as §1
# [19] = molecular target: Gal(b1-3)GlcNAc(b1-6)GalNAc
# Method in brief: as §1
# [20] = molecular target: Gal(b1-3)[Fuc(a1-4)]GlcNAc(b1-6)GalNAc
# Method in brief: as §1
# Gal(b1-4)GlcNAc(b1-2)Man = molecular target: Gal(b1-4)GlcNAc(b1-2)Man
# Method in brief: as §1
# [21] = molecular target: Gal(b1-4)GlcNAc(b1-3)Gal(b1-4)GlcNAc(b1-2)Man(a1-3)[Gal(b1-4)GlcNAc(b1-3)Gal(b1-4)GlcNAc(b1-2)Man(a1-6)]Man(b1-4)GlcNAc(b1-4)GlcNAc
# Method in brief: as §1
# [22] = molecular target: Gal(b1-4)GlcNAc(b1-3)Gal(b1-4)GlcNAc(b1-3)Gal(b1-4)GlcNAc(b1-3)Gal(b1-4)GlcNAc(b1-3)Gal(b1-4)GlcNAc(b1-2)[Gal(b1-4)GlcNAc(b1-3)Gal(b1-4)GlcNAc(b1-3)Gal(b1-4)GlcNAc(b1-3)Gal(b1-4)GlcNAc(b1-3)Gal(b1-4)GlcNAc(b1-6)]Man(a1-6)[Gal(b1-4)GlcNAc(b1-3)Gal(b1-4)GlcNAc(b1-3)Gal(b1-4)GlcNAc(b1-3)Gal(b1-4)GlcNAc(b1-3)Gal(b1-4)GlcNAc(b1-2)Man(a1-3)]Man(b1-4)GlcNAc(b1-4)[Fuc(a1-6)]GlcNAc
# Method in brief: as §1
# [23] = molecular target: Gal(b1-4)GlcNAc(b1-3)Gal(b1-4)GlcNAc(b1-3)Gal(b1-4)GlcNAc(b1-3)Gal(b1-4)GlcNAc(b1-3)Gal(b1-4)GlcNAc(b1-3)Gal(b1-4)GlcNAc(b1-2)Man(a1-3)[Gal(b1-4)GlcNAc(b1-3)Gal(b1-4)GlcNAc(b1-3)Gal(b1-4)GlcNAc(b1-3)Gal(b1-4)GlcNAc(b1-3)Gal(b1-4)GlcNAc(b1-3)Gal(b1-4)GlcNAc(b1-2)Man(a1-6)]Man(b1-4)GlcNAc(b1-4)GlcNAc
# Method in brief: as §1
binder,measurement,setting,value
"Gal 8 (Mus musculus), Q9JL15 (protein) MGGSHHHHHHGMASMLSLNNLQNIIYNPIIPYVGTITEQLKPGSLIVIRGHVPKDSERFQVDFQLGNSLKPRADVAFHFNPHFKRSSCIVCNTLTQEKWGWEEITYDMPFRKEKSFEIVFMVLKNKFQVAVNGRHVLLYAHRISPEQIDTVGIYGKVNIHSIGFRFSSASALPHTLGDLQSMETSALGLTQINRENIQKPGKLQLSLPFEARLNASMGPGRTVVIKGEVNTNARSFNVDLVAGKTRDIALHLNPHLNVKAFVRNSFLQDAWGEEERNITCFPFSSGMYFEMIIYCDVREFKVAINGVHSLEYKHRFKDLSSIDTLSVDGDIRLLDVRSW",glycan array binding signal (z-score),[1],1.15
same,glycan array binding signal (z-score),[2],-0.083
same,glycan array binding signal (z-score),[3],4.77
same,glycan array binding signal (z-score),[4],-0.168
same,glycan array binding signal (z-score),[5],-0.248
same,glycan array binding signal (z-score),[6],-0.253
same,glycan array binding signal (z-score),[7],7.3
same,glycan array binding signal (z-score),[8],6.58
same,glycan array binding signal (z-score),[9],-0.08
same,glycan array binding signal (z-score),[10],0.117
same,glycan array binding signal (z-score),[11],-0.212
same,glycan array binding signal (z-score),[12],-0.192
same,glycan array binding signal (z-score),Fuc(a1-4)GlcNAc,0.01
same,glycan array binding signal (z-score),[13],-0.263
same,glycan array binding signal (z-score),[14],-0.236
same,glycan array binding signal (z-score),Gal(a1-4)Gal(b1-4)Glc,-0.18
same,glycan array binding signal (z-score),Gal(b1-2)Gal,-0.193
same,glycan array binding signal (z-score),Gal(b1-3)GalNAc,-0.251
same,glycan array binding signal (z-score),[15],-0.235
same,glycan array binding signal (z-score),[16],-0.226
same,glycan array binding signal (z-score),[17],-0.269
same,glycan array binding signal (z-score),[18],-0.263
same,glycan array binding signal (z-score),[19],-0.274
same,glycan array binding signal (z-score),[20],-0.243
same,glycan array binding signal (z-score),Gal(b1-4)GlcNAc(b1-2)Man,-0.197
same,glycan array binding signal (z-score),[21],0.454
same,glycan array binding signal (z-score),[22],6
same,glycan array binding signal (z-score),[23],7.05
